# Data reported in ChEMBL document CHEMBL1961873, “Compounds: GSK PKIS; Assays: Nanosyn kinase panel” (2012).
# Legend:
# [1] = target: Tyrosine-protein kinase SYK (Homo sapiens) (UniProt P43405); conditions: at 1 µM
# [2] = target: T1, Tyrosine-protein kinase Tec (Homo sapiens) (UniProt P42680); conditions: at 0.1 µM
# T1 sequence (whole entry): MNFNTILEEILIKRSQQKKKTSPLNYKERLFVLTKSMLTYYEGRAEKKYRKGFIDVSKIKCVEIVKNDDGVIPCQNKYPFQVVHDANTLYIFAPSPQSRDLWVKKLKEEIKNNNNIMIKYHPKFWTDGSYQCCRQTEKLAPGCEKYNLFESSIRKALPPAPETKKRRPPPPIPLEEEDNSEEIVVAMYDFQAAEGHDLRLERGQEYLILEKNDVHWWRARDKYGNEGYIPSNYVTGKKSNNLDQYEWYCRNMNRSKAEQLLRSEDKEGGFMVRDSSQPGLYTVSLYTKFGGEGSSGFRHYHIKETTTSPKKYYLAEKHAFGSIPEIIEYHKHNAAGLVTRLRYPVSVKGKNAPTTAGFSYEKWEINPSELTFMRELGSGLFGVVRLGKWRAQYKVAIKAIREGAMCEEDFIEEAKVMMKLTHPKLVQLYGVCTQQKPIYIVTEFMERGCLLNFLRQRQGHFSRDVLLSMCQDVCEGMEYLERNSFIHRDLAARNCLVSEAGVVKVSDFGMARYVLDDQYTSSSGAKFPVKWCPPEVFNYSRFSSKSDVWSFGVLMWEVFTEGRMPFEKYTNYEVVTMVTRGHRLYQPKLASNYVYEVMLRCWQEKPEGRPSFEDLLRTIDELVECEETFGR
# [3] = target: T1, Tyrosine-protein kinase Tec (Homo sapiens); conditions: at 1 µM
# [4] = target: Angiopoietin-1 receptor (Homo sapiens) (UniProt Q02763); conditions: at 0.1 µM
# Angiopoietin-1 receptor (Homo sapiens), sequence (Q02763 whole entry): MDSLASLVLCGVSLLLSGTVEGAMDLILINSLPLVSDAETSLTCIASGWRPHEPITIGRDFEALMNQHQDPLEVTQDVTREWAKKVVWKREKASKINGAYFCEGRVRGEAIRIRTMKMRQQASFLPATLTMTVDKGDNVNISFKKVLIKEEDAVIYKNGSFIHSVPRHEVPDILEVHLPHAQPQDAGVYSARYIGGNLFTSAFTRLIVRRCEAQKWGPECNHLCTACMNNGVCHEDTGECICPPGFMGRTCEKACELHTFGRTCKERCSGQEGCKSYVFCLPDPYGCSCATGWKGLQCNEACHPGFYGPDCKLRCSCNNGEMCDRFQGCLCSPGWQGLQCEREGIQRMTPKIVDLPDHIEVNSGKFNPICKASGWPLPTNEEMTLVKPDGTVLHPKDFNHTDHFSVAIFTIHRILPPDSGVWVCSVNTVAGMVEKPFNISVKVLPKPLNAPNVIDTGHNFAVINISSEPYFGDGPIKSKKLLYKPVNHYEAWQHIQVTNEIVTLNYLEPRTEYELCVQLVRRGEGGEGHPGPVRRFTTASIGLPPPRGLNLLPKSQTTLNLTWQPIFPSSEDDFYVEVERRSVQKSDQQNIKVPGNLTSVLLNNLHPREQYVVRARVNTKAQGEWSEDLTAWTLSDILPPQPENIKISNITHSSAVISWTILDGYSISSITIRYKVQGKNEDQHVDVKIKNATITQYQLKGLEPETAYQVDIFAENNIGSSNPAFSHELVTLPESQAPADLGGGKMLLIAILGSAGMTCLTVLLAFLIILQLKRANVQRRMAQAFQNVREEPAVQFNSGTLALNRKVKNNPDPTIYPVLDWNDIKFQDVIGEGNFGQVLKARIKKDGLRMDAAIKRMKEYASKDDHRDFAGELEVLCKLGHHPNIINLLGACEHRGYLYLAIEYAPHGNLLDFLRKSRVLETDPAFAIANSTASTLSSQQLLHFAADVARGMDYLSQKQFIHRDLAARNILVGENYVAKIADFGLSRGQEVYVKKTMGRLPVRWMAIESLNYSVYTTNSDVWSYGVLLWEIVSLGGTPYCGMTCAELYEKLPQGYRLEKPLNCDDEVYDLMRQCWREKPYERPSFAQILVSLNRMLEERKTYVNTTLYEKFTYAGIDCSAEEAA
# [5] = target: Angiopoietin-1 receptor (Homo sapiens) (UniProt Q02763); conditions: at 1 µM
# [6] = target: T2, Non-receptor tyrosine-protein kinase TNK1 (Homo sapiens) (UniProt Q13470); conditions: at 0.1 µM
# T2 sequence (whole entry): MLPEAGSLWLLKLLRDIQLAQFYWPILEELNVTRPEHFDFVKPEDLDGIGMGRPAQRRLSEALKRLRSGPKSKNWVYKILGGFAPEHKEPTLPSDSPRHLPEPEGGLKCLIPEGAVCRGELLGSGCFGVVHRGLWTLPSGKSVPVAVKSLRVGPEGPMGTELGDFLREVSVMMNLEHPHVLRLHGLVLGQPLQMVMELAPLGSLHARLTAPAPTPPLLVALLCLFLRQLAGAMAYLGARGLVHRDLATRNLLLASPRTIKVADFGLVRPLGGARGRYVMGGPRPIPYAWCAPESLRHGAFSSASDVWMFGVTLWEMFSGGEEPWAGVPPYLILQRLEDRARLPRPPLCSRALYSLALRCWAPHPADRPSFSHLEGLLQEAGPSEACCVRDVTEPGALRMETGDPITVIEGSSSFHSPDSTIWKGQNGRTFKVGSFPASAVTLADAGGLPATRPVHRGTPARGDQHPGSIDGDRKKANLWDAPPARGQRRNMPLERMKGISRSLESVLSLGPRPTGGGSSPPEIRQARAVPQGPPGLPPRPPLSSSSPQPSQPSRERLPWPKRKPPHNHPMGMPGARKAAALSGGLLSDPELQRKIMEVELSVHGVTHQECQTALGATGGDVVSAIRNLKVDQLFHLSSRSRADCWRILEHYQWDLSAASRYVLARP
# [7] = target: T2, Non-receptor tyrosine-protein kinase TNK1 (Homo sapiens); conditions: at 1 µM
# [8] = target: Activated CDC42 kinase 1 (Homo sapiens) (UniProt Q07912); conditions: at 0.1 µM
# [9] = target: Activated CDC42 kinase 1 (Homo sapiens) (UniProt Q07912); conditions: at 1 µM
# [10] = target: High affinity nerve growth factor receptor (Homo sapiens) (UniProt P04629); conditions: at 0.1 µM
# High affinity nerve growth factor receptor (Homo sapiens), sequence (P04629 33-796 limits assumed): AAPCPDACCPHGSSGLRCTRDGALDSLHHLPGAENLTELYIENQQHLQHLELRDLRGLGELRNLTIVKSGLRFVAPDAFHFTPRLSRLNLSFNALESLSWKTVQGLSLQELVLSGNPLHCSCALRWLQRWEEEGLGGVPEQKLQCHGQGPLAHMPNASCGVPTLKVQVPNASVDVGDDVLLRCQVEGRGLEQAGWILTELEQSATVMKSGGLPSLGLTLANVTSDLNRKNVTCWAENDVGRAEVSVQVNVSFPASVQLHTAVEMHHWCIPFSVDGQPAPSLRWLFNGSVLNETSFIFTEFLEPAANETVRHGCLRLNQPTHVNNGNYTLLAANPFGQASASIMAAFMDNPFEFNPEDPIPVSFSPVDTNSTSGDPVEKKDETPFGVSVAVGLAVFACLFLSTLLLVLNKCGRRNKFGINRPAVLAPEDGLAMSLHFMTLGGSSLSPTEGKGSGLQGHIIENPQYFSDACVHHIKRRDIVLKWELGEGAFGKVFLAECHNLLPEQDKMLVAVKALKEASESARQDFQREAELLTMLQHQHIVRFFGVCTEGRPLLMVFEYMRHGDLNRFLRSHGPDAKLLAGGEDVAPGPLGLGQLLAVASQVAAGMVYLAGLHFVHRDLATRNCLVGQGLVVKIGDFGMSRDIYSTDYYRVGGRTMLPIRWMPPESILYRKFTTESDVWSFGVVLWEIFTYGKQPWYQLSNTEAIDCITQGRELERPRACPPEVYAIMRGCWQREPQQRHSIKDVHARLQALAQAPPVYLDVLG
# [11] = target: High affinity nerve growth factor receptor (Homo sapiens) (UniProt P04629); conditions: at 1 µM
# [12] = target: BDNF/NT-3 growth factors receptor (Homo sapiens) (UniProt Q16620); conditions: at 0.1 µM
# BDNF/NT-3 growth factors receptor (Homo sapiens), sequence (Q16620 32-822 limits assumed): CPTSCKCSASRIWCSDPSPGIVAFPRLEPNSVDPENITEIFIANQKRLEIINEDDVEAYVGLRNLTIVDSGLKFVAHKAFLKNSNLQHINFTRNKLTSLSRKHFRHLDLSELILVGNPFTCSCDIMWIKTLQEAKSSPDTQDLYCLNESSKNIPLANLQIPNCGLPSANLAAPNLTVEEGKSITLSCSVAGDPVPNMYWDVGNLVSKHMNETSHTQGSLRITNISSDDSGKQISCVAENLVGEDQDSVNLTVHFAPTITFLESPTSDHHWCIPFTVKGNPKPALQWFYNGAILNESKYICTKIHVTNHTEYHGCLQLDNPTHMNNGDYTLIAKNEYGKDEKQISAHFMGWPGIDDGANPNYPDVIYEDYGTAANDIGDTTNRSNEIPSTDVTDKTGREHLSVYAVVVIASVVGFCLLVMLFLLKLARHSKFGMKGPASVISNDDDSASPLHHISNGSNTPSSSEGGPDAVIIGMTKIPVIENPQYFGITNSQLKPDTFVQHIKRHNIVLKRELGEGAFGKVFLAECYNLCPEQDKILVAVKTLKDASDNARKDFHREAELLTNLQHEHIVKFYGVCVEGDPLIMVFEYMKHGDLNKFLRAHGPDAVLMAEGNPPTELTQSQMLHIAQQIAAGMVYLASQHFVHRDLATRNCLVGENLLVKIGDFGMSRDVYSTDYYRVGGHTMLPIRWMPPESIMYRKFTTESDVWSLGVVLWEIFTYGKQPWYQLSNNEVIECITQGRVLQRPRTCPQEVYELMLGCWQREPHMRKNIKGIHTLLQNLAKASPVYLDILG
# [13] = target: BDNF/NT-3 growth factors receptor (Homo sapiens) (UniProt Q16620); conditions: at 1 µM
# [14] = target: NT-3 growth factor receptor (Homo sapiens) (UniProt Q16288); conditions: at 0.1 µM
# NT-3 growth factor receptor (Homo sapiens), sequence (Q16288 32-839 limits assumed): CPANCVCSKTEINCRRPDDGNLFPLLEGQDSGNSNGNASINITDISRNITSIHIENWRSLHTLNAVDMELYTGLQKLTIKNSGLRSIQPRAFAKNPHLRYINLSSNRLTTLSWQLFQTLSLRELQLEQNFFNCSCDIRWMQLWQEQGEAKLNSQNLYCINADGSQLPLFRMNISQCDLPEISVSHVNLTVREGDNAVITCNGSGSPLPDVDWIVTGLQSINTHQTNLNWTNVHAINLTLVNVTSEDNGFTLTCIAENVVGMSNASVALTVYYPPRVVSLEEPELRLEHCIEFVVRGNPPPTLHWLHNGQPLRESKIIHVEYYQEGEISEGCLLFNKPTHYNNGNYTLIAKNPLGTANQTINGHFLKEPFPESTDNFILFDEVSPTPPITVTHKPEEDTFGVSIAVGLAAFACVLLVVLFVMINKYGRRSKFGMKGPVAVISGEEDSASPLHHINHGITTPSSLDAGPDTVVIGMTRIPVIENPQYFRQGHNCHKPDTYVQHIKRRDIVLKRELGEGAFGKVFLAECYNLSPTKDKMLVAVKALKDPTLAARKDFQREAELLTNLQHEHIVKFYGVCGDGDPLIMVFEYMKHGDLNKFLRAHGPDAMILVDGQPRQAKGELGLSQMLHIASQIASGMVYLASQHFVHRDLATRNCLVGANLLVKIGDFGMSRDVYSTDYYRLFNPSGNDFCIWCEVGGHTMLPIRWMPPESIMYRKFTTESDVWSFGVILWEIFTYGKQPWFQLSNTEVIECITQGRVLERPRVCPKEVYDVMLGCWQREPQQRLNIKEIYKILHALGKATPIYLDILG
# [15] = target: NT-3 growth factor receptor (Homo sapiens) (UniProt Q16288); conditions: at 1 µM
# [16] = target: T3, Tyrosine-protein kinase TXK (Homo sapiens) (UniProt P42681); conditions: at 0.1 µM
# T3 sequence (whole entry): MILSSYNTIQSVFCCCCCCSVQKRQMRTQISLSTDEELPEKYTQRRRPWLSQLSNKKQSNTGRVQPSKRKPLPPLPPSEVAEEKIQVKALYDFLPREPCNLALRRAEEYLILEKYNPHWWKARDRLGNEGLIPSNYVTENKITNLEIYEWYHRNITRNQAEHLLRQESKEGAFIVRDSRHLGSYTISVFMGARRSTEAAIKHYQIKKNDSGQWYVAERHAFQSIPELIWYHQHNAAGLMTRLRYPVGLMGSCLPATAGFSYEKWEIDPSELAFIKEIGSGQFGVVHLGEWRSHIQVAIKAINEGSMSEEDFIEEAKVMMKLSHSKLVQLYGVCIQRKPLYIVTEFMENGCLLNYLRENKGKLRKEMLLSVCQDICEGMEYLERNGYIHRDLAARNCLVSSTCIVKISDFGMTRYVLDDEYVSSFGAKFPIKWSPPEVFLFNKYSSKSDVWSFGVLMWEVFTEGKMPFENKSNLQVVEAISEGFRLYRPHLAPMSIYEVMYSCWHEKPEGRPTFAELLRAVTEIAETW
# [17] = target: T3, Tyrosine-protein kinase TXK (Homo sapiens); conditions: at 1 µM
# [18] = target: Non-receptor tyrosine-protein kinase TYK2 (Homo sapiens) (UniProt P29597); conditions: at 0.1 µM;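 note: each value is a mean of the inhibition readings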
# Non-receptor tyrosine-protein kinase TYK2 (Homo sapiens), sequence (P29597 whole entry): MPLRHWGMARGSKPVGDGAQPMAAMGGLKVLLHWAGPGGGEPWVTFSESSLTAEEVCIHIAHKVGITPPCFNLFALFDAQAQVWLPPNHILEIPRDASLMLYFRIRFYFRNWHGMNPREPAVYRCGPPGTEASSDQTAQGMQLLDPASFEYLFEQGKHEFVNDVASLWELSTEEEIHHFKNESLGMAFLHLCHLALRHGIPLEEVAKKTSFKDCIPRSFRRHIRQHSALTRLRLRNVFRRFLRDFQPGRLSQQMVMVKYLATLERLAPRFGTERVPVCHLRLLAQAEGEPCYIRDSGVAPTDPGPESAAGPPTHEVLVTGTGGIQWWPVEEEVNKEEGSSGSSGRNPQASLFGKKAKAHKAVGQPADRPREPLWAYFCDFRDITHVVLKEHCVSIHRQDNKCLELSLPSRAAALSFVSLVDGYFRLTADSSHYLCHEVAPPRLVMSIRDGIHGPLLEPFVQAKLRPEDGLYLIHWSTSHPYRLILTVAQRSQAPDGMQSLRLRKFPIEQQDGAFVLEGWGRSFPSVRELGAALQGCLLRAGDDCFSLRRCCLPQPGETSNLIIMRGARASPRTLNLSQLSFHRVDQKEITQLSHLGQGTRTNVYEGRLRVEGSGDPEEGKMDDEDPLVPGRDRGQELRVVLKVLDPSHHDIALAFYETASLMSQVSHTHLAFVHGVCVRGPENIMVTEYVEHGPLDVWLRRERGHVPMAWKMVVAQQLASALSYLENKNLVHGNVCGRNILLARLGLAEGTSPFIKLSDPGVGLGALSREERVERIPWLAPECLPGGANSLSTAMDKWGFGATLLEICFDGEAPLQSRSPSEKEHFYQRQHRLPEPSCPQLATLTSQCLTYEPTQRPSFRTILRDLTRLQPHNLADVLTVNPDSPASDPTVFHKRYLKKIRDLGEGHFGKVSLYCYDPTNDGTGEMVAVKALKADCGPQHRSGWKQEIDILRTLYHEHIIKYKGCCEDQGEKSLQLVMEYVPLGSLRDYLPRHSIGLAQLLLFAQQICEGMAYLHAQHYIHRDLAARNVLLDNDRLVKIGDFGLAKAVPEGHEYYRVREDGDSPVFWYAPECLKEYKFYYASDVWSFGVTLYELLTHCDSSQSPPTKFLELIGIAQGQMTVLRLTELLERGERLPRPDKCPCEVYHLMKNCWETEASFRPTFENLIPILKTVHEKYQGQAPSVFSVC
# [19] = target: T4, Dual specificity protein kinase TTK (Homo sapiens) (UniProt P33981); conditions: at 1 µM;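 note: reported figures are mean TTK inhibition at 1 µM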
# T4 sequence (whole entry): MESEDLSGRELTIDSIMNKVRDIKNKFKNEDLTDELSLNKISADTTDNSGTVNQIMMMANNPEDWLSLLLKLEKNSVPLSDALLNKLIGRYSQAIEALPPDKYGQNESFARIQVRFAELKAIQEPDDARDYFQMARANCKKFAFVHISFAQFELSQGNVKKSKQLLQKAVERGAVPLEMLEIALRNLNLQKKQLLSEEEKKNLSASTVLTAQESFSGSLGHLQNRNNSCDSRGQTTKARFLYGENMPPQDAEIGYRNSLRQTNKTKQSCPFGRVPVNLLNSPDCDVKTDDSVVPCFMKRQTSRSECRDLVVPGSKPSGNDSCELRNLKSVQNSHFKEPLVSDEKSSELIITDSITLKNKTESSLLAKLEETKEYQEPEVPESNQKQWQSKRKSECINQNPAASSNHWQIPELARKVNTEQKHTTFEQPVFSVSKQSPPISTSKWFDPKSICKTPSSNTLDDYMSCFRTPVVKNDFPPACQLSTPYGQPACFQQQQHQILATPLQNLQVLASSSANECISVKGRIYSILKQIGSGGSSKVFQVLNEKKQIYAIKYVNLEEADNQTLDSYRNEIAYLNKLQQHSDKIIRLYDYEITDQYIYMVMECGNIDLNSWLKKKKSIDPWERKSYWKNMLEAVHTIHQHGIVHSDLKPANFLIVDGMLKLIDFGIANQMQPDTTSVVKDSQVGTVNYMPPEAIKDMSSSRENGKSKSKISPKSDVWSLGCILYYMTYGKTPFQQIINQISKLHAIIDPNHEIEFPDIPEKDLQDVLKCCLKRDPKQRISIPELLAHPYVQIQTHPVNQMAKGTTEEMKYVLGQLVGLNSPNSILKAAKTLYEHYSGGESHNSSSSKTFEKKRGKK
# [20] = target: T5, Aurora kinase A (Homo sapiens) (UniProt O14965); conditions: at 0.1 µM;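 note: each reported value is a mean percent inhibition of Aurora-A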
# T5 sequence (whole entry): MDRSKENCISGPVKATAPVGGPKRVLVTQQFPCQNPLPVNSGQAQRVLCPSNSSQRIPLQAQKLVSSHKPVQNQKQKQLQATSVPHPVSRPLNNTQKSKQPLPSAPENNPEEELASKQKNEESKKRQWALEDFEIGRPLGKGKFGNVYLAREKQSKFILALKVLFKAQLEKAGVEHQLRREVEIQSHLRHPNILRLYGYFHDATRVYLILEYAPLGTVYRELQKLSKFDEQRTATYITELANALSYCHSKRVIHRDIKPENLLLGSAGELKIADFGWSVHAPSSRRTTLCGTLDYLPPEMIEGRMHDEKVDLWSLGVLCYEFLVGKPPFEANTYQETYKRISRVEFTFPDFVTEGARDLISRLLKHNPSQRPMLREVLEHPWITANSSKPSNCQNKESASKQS
compound,measurement,setting,value
CN(c1ccc(NC(=O)NCCN2CCOCC2)cc1)c1ccnc(Nc2ccc(CS(C)(=O)=O)cc2)n1,inhibition,[1],-6.78%
same,inhibition,[2],5.49%
same,inhibition,[3],24.8%
same,inhibition,[4],3.99%
same,inhibition,[5],29.3%
same,inhibition,[6],15.5%
same,inhibition,[7],63.5%
same,inhibition,[8],1.35%
same,inhibition,[9],8.46%
same,inhibition,[10],1.46%
same,inhibition,[11],5.98%
same,inhibition,[12],3.15%
same,inhibition,[13],8%
same,inhibition,[14],1.78%
same,inhibition,[15],11.3%
same,inhibition,[16],16.9%
same,inhibition,[17],57.7%
same,inhibition,[18],-6.06%
same,inhibition,[19],7.72%
same,inhibition,[20],24.5%
CCCNc1cccc(-n2ncc3c(N/N=C/c4ccncc4)ncnc32)c1,inhibition,[1],-2.86%
same,inhibition,[2],2.52%
same,inhibition,[3],7.76%
same,inhibition,[4],8.93%
same,inhibition,[5],36.2%
same,inhibition,[6],9.78%
same,inhibition,[7],48%
same,inhibition,[8],0.38%
same,inhibition,[9],3.51%
same,inhibition,[10],-0.62%
same,inhibition,[11],7.34%
same,inhibition,[12],5.18%
same,inhibition,[13],33.9%
same,inhibition,[14],4.23%
same,inhibition,[15],36.8%
same,inhibition,[16],2.17%
same,inhibition,[17],8.54%
same,inhibition,[18],-0.85%
same,inhibition,[19],15.7%
same,inhibition,[20],9.48%
CS(=O)(=O)CCNCc1ccoc1-c1ccc2ncnc(Nc3ccc(OCc4ccccc4)cc3)c2c1,inhibition,[1],0.23%
same,inhibition,[2],0.03%
same,inhibition,[3],3.04%
same,inhibition,[4],1.86%
same,inhibition,[5],4.86%
same,inhibition,[6],1.08%
same,inhibition,[7],5.74%
same,inhibition,[8],0.06%
same,inhibition,[9],0.6%
same,inhibition,[10],1.31%
same,inhibition,[11],1.88%
same,inhibition,[12],1.72%
same,inhibition,[13],4.41%
same,inhibition,[14],2.02%
same,inhibition,[15],1.74%
same,inhibition,[16],0.41%
same,inhibition,[17],1.96%
same,inhibition,[18],1.14%
same,inhibition,[19],5.58%
same,inhibition,[20],3.55%
c1ccc(-c2n[nH]cc2-c2ccnc(-c3ccc(OCCn4ccnc4)cc3)c2)nc1,inhibition,[1],0.33%
same,inhibition,[2],0.42%
same,inhibition,[3],0.73%
same,inhibition,[4],0.28%
same,inhibition,[5],3.93%
same,inhibition,[6],-0.4%
same,inhibition,[7],5.89%
same,inhibition,[8],-0.42%
same,inhibition,[9],0.83%
same,inhibition,[10],2.17%
same,inhibition,[11],3.78%
same,inhibition,[12],0.64%
same,inhibition,[13],4.04%
same,inhibition,[14],0.02%
same,inhibition,[15],4.91%
same,inhibition,[16],0.7%
same,inhibition,[17],4.37%
same,inhibition,[18],1.04%
same,inhibition,[19],10.7%
same,inhibition,[20],1.14%
Fc1cccc(COc2ccc(Nc3ncncc3C#Cc3ccccc3)cc2Cl)c1,inhibition,[1],-0.97%
same,inhibition,[2],4.69%
same,inhibition,[3],4.11%
same,inhibition,[4],1.87%
same,inhibition,[5],2.11%
same,inhibition,[6],1.37%
same,inhibition,[7],9.13%
same,inhibition,[8],1.84%
same,inhibition,[9],3.24%
same,inhibition,[10],2.85%
same,inhibition,[11],2.13%
same,inhibition,[12],2.56%
same,inhibition,[13],5.8%
same,inhibition,[14],2.81%
same,inhibition,[15],6.63%
same,inhibition,[16],1.94%
same,inhibition,[17],3.56%
same,inhibition,[18],-4.7%
same,inhibition,[19],8.47%
same,inhibition,[20],2.33%
CS(=O)(=O)Nc1ccc(-c2ccc3c(NC(=O)C4CC4)n[nH]c3c2)cc1,inhibition,[1],-1.82%
same,inhibition,[2],3.96%
same,inhibition,[3],7.11%
same,inhibition,[4],2.18%
same,inhibition,[5],10.9%
same,inhibition,[6],2.68%
same,inhibition,[7],5.17%
same,inhibition,[8],1.26%
same,inhibition,[9],3.12%
same,inhibition,[10],2.98%
same,inhibition,[11],3.27%
same,inhibition,[12],2.22%
same,inhibition,[13],5.91%
same,inhibition,[14],2.1%
same,inhibition,[15],9.06%
same,inhibition,[16],2.62%
same,inhibition,[17],5.31%
same,inhibition,[18],-0.89%
same,inhibition,[19],11.9%
same,inhibition,[20],2.55%
